Experimental data from the supplement of paper PMC6555819.

Test system: LXRb:RXRa (NR concentration 270 nM, RXRa partner concentration 90 nM)
Experiment: PBM binding z-score (relative to random genomic background probes); higher = stronger binding; sequences stand for … in GC…GCGATTGACAGCGTAGAATGAAGG
Summary of the method: (§1)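 Probes were double-stranded and carried 34-nt variable regions with direct-repeat seeds, single-nucleotide variants, half-site ablations and random human genomic background sequences, printed on custom Agilent 4×180K protein-binding microarrays. Arrays were incubated 1 h with ligand-free nuclear receptor dimers in PBS pH 7.4, 2% milk, 0.02% Triton X-100, 1 mM DTT, 0.2 mg/mL BSA and 0.4 mg/ml salmon testes DNA. Antibodies against each partner (one per run) detected binding, and scanned fluorescence was regression-normalized. Binding z-scores use the random background probes as reference.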

Row | Sequence | PBM binding z-score
1 | CGAACTAGGTCAGCCAGGACAGTGAATACATTGA | 0.649
2 | GGTGCTAGGTCAGGTTGGTCAGCTAACGGGTACG | 1.09
3 | CCTCGGAGGACAGAAGGTAAGAGCTGTCCGCTTT | -1.02
4 | TCTTGTAGAGCAACAGGAGGTTAAGAAAGATCGA | 0.486
5 | TGATATAGGTAATACAGGTGAAAGTCGGCATCTA | 0.418
6 | GCTGCTAGGTCAGGTTGGTCAGCTGACGGGTACG | 0.356
7 | GATACAGGGTCATGGCCAGAGTACGCGTATTGAT | 3.79
8 | CCTACTGGGCCAAAGGTCACTGATTCCAATGCTC | 4.72
9 | GCGATTGGGGCATCAGCAGGTTACCATAACTTAA | 1.24
10 | GCTTACGCGTCAAAGGTTATAGCATGAATAGAAT | 2.18
11 | TCGAGCAGGCCAGAGGGTCACTCAAGAGGTACGG | 1.11
12 | CCTGCTAGGTCAATGGTCAGATAAAGCAGCTCGC | 1.61
13 | AGAACGAGGGCACGCTTAGTTGATAGCAGAGTAG | 0.495
14 | TCTGCTAGGTCAAGGATGGTCAGCTAATCTGCTA | 1.48
15 | TCGAGTAGGTTAATCGGGGCATTCAGCCAACATA | 0.859
16 | CGTCCAAGGTCAAGGTCATTGAAAGAGACTCGAA | 5.26
17 | TTACCAAGGTGAGAGGTCGTTGATGCACGCCTTG | 1.46
18 | CCTAGCAGGCCAATCTGGGTCACTAAAGGCTTGA | 0.511
19 | CGTCCAAGGTTAGCAGGTCAGTGAAAGCGACGTG | 0.92
20 | CGTCCAAGGTCAATGCTCGGTCAGTGAAAGCATT | 4.04

Row | Sequence | PBM binding z-score
21 | CCTAGCAAGCCAATCTGGGTCACTCAAGGCTTGA | 0.641
22 | AGTCTAAGTTCACTAGGTAACGTAAGATTCAGCT | 1.84
23 | GGAACGAGGGCATTCGAGTTGATGGCATGGCGAT | -0.299
24 | GCGACTGGGGCAAAGCTGGTTACCATAAGGTTGG | -0.147
25 | ATCGCAAGGTCGAAGGTGAGTATACCCACCCGAA | 1.16
26 | CGTCCCAGGTCAATGCTAGGTCAGTGAAAGCATT | 3.02
27 | GCATATAGGTAATACAAGGTGAAAGGCCGATTGT | 0.488
28 | ACAACGAGGGCACGCTGAGTTGATAGCAGAGTAG | 0.00813
29 | CAAACTAGGTCATGGTCAAAGTCGGTTTGTGCCA | 1.94
30 | CGTCCAAGGTGAGCAGGTCAGTGAAAGCGACGTG | 0.202
31 | TTACCAAGGTGAGCTGAGGTTGTTGATCCAACTC | -0.269
32 | GCTAGTTGGTCAGTAAGAGGTCACACACCGGTCG | 3.51
33 | CGTCCAAGGTCAATGCTAGGTCAATGAAAGCATT | 4.64
34 | GCTAGTTGGTCAGCAAAAGGTCACACACCGGTCG | 3.94
35 | CCTAGTTGGTCATGAGGTCACACACCGGATATGA | 4
36 | CCAGACAGGTGTAAGGTAACTCAGTCTGGTACGC | -0.421
37 | TCGAGGAGGTTAGTCGGGGCATTCAGCCAACATA | 1.21
38 | ATCGAAAGGTCGAGGTGAGTAGAGAGAAAGGGAA | 2.46
39 | CCGACTGGGACAAAGGTTACCATACTCAGTACGA | 1.8
40 | CCGACTGGGGCATAAAGGTTACCATACCATCCGG | 0.923

Test system: LXRb homodimer (NR concentration 270 nM)
Experiment: as above
Summary of the method: as §1

Row | Sequence | PBM binding z-score
41 | CGAACTAGGTCAGCCAGGACAGTGAATACATTGA | -0.648
42 | GGTGCTAGGTCAGGTTGGTCAGCTAACGGGTACG | 0.134
43 | CCTCGGAGGACAGAAGGTAAGAGCTGTCCGCTTT | -1.17
44 | TCTTGTAGAGCAACAGGAGGTTAAGAAAGATCGA | -0.586
45 | TGATATAGGTAATACAGGTGAAAGTCGGCATCTA | 0.00189
46 | GCTGCTAGGTCAGGTTGGTCAGCTGACGGGTACG | -0.106
47 | GATACAGGGTCATGGCCAGAGTACGCGTATTGAT | -0.283
48 | CCTACTGGGCCAAAGGTCACTGATTCCAATGCTC | 0.63
49 | GCGATTGGGGCATCAGCAGGTTACCATAACTTAA | -0.0268
50 | GCTTACGCGTCAAAGGTTATAGCATGAATAGAAT | -0.553
51 | TCGAGCAGGCCAGAGGGTCACTCAAGAGGTACGG | -1.33
52 | CCTGCTAGGTCAATGGTCAGATAAAGCAGCTCGC | -0.124
53 | AGAACGAGGGCACGCTTAGTTGATAGCAGAGTAG | -0.638
54 | TCTGCTAGGTCAAGGATGGTCAGCTAATCTGCTA | -0.198
55 | TCGAGTAGGTTAATCGGGGCATTCAGCCAACATA | -0.245
56 | CGTCCAAGGTCAAGGTCATTGAAAGAGACTCGAA | 1.4
57 | TTACCAAGGTGAGAGGTCGTTGATGCACGCCTTG | -0.758
58 | CCTAGCAGGCCAATCTGGGTCACTAAAGGCTTGA | -0.766
59 | CGTCCAAGGTTAGCAGGTCAGTGAAAGCGACGTG | -0.45
60 | CGTCCAAGGTCAATGCTCGGTCAGTGAAAGCATT | 0.788

Row | Sequence | PBM binding z-score
61 | CCTAGCAAGCCAATCTGGGTCACTCAAGGCTTGA | -0.582
62 | AGTCTAAGTTCACTAGGTAACGTAAGATTCAGCT | 0.221
63 | GGAACGAGGGCATTCGAGTTGATGGCATGGCGAT | -0.896
64 | GCGACTGGGGCAAAGCTGGTTACCATAAGGTTGG | -0.966
65 | ATCGCAAGGTCGAAGGTGAGTATACCCACCCGAA | -0.359
66 | CGTCCCAGGTCAATGCTAGGTCAGTGAAAGCATT | -0.0307
67 | GCATATAGGTAATACAAGGTGAAAGGCCGATTGT | -0.248
68 | ACAACGAGGGCACGCTGAGTTGATAGCAGAGTAG | -0.476
69 | CAAACTAGGTCATGGTCAAAGTCGGTTTGTGCCA | 0.0742
70 | CGTCCAAGGTGAGCAGGTCAGTGAAAGCGACGTG | -1.28
71 | TTACCAAGGTGAGCTGAGGTTGTTGATCCAACTC | -1.04
72 | GCTAGTTGGTCAGTAAGAGGTCACACACCGGTCG | 0.636
73 | CGTCCAAGGTCAATGCTAGGTCAATGAAAGCATT | 1.53
74 | GCTAGTTGGTCAGCAAAAGGTCACACACCGGTCG | 0.516
75 | CCTAGTTGGTCATGAGGTCACACACCGGATATGA | 0.753
76 | CCAGACAGGTGTAAGGTAACTCAGTCTGGTACGC | -0.449
77 | TCGAGGAGGTTAGTCGGGGCATTCAGCCAACATA | -0.337
78 | ATCGAAAGGTCGAGGTGAGTAGAGAGAAAGGGAA | 0.462
79 | CCGACTGGGACAAAGGTTACCATACTCAGTACGA | -0.631
80 | CCGACTGGGGCATAAAGGTTACCATACCATCCGG | -0.959
